According to PubChem BioAssay AID1159580 (chemical genetic matrix, 2015):
In all, about 5,500 compounds went through this assay and about 2,000 (36%) were called active. About 18% were inconclusive and are not listed. Cut-off read from the data, not from the text of the source: active = normalized growth mostly below about 0.91 (no sharp cut-off); inconclusive = no clear call, values can overlap the other calls; inactive = mostly above about 0.92. This is one part of the list.

Test: chemical genetic growth profiling, strain panel (AID 1159580);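 note: tested at 20 µM; growth read once vehicle control cultures reached saturation at 30 °C; 1 = growth at the plate median or of vehicle wells; lower values mean less growth of the strain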
Conditions: S. cerevisiae deletion strains, growth OD

Measured: normalized growth

Cn1c(CSCCOc2ccccc2)nnc1SCc1ccc(Cl)cc1Cl
active: locus YHR030C, strain SLT2, hits give low values 0.829
inactive: locus YAR019C, strain CDC15, hits give low values 0.985 | locus YBL105C, strain PKC1, hits give low values 0.982 | locus YBR135W, strain CKS1, hits give low values 0.98 | locus YBR136W, strain MEC1, hits give low values 0.98 | locus YBR160W, strain CDC28, hits give low values 0.98 | locus YDL017W, strain CDC7, hits give low values 0.986 | locus YDL028C, strain MPS1, hits give low values 0.992 | locus YDL101C, strain DUN1, hits give low values 0.995 | locus YDL108W, strain KIN28, hits give low values 0.986 | locus YDL132W, strain cdc53, hits give low values 0.968 | locus YDL214C, strain PRR2, hits give low values 0.984 | locus YDR052C, strain DBF4, hits give low values 0.982 | locus YDR054C, strain cdc34, hits give low values 0.985 | locus YDR226W, strain ADK1, hits give low values 0.971 | locus YDR477W, strain SNF1, hits give low values 1.02 | locus YER123W, strain YCK3, hits give low values 0.98 | locus YER133W, strain GLC7, hits give low values 1 | locus YFL009W, strain cdc4, hits give low values 0.983 | locus YFL029C, strain CAK1, hits give low values 0.99 | locus YFR003C, strain YPI1, hits give low values 0.987 | locus YFR019W, strain FAB1, hits give low values 0.946 | locus YFR028C, strain CDC14, hits give low values 0.989 | locus YGR040W, strain KSS1, hits give low values 1.01 | locus YGR052W, strain FMP48, hits give low values 1.12 | locus YGR092W, strain DBF2, hits give low values 0.984 | locus YHR079C, strain IRE1, hits give low values 0.97 | locus YHR082C, strain KSP1, hits give low values 1.02 | locus YHR205W, strain SCH9, hits give low values 0.969 | locus YIL147C, strain SLN1, hits give low values 0.985 | locus YJL095W, strain BCK1, hits give low values 0.911 | locus YJL128C, strain PBS2, hits give low values 0.905 | locus YJL157C, strain FAR1, hits give low values 1.01 | locus YJR016C, strain ILV3, hits give low values 0.982 | locus YJR066W, strain TOR1 (second series), hits give low values 0.977 | locus YJR066W, strain TOR1, hits give low values 0.995 | locus YKL048C, strain ELM1, hits give low values 0.963 | locus YKL067W, strain YNK1, hits give low values 0.994 | locus YKL101W, strain HSL1, hits give low values 0.981 | locus YKL193C, strain SDS22, hits give low values 0.998 | locus YKL203C, strain TOR2, hits give low values 1.07 | locus YLR113W, strain HOG1, hits give low values 1 | locus YLR133W, strain CKI1, hits give low values 0.982 | locus YLR403W, strain SFP1, hits give low values 1.01 | locus YML070W, strain DAK1, hits give low values 1 | locus YMR001C, strain CDC5, hits give low values 0.988 | locus YMR205C, strain PFK2 (second series), hits give low values 0.994 | locus YMR277W, strain FCP1, hits give low values 0.989 | locus YNL006W, strain LST8, hits give low values 0.99 | locus YNL020C, strain ARK1, hits give low values 0.974 | locus YNL161W, strain CBK1, hits give low values 0.98 | locus YNL183C, strain NPR1, hits give low values 0.996 | locus YNL207W, strain RIO2, hits give low values 1 | locus YNL222W, strain SSU72, hits give low values 0.984 | locus YNL307C, strain MCK1 (second series), hits give low values 0.96 | locus YOL078W, strain AVO1, hits give low values 0.994 | locus YOL136C, strain PFK27, hits give low values 0.988 | locus YOR061W, strain CKA2, hits give low values 1 | locus YOR119C, strain RIO1, hits give low values 1.14 | locus YOR231W, strain MKK1, hits give low values 0.992 | locus YOR329C, strain SCD5, hits give low values 0.986 | locus YPL031C, strain PHO85, hits give low values 1.03 | locus YPL153C, strain RAD53, hits give low values 1.03 | locus YPL204W, strain HRR25, hits give low values 1.04 | locus YPL209C, strain IPL1, hits give low values 0.99 | locus YPL256C, strain CLN2, hits give low values 0.979 | locus YPR025C, strain CCL1, hits give low values 0.986 | locus YPR106W, strain ISR1, hits give low values 0.982 | locus YPR111W, strain DBF20, hits give low values 0.969 | strain NNK1, hits give low values 0.983 | strain TSCII, hits give low values 0.988
